This is a sample that favours compounds with a hit; in the whole collection about 10% have one here.
Gal4-VP16 FLuc – counter-screen for ROR gamma inhibitors: Gal4-VP16 reporter; Drosophila S2 Gal4-VP16 UAS-luciferase, luminescence, 20 h; Potency, µM (doses to about 53.6 µM), for inactives: at the highest dose activity, negative = inhibition, actives largely listed as inhibitors; 3.5% of 310,000 active;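 further: Gal4-VP16 expression switched on by copper sulfate through the metallothionein promoter; on the % scale 0 is the no-effect control and ±100 the full control effect; nearly all actives have a fitted effect of over 50% in size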
KB-3-1 cytotox – kills parental KB-3-1 adenocarcinoma cells; 1.4% of 400,000 active; Potency, µM (highest dose often 46.1 µM), actives largely listed as cytotoxic; KB-3-1 viability, CellTiter-Glo ATP luminescence, 72 h; further: on the % scale 0 is the no-effect control and ±100 the full control effect; nearly all actives have a fitted effect of over 60% in size
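KB-3-1 cells, DMEM (no phenol red) + 10% FBS; compound by pin transfer, 72 h, 37 °C. Readout: CellTiter-Glo luminescence after 10 min. Data normalized, curve-fitted.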
MCF10A rereplic – inducers of DNA re-replication in MCF 10A breast cells | MCF 10A DNA re-replication, Hoechst nuclear intensity, 48 h | Potency, µM (top dose mostly 46.1 µM), for inactives: at the highest dose activity, positive = re-replication, most hits filed as activators | 2.9% of 350,000 active | AID 624296; further: % of control where 0% means no effect; nearly all actives have a fitted effect of over 50% in size
SW480 rerep – induces DNA re-replication in SW480 colon adenocarcinoma cells | SW480 DNA re-replication, Hoechst DNA content imaging, 48 h | Potency, µM (titrated, usually from 46.1 µM), inactives show top-dose re-replication activation, most hits filed as activators | 1.8% of 340,000 active | AID 624297; further: % of control where 0% means no effect; nearly all actives have a fitted effect of over 55% in size
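Quantitative HTS format with DMSO vehicle controls; 48 hr drug incubation at 37 C, then 40 min Hoechst staining and scanning imager measurement at 405 nm excitation.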
RORgamma inh – blocks mouse ROR gamma transcriptional activity; P51450; Drosophila S2 Gal4-RORgamma UAS-luciferase reporter, 20 h; Potency, µM (top dose mostly 53.6 µM), without a hit: at the highest dose activity change, negative = inhibition, hits mostly inhibitors; 5.4% of 310,000 active; AID 2551; further: on the % scale 0 is the no-effect control and ±100 the full control effect; nearly all actives have a fitted effect of over 60% in size
Target sequence (P51450 whole entry, looked up, the tested form may be a part): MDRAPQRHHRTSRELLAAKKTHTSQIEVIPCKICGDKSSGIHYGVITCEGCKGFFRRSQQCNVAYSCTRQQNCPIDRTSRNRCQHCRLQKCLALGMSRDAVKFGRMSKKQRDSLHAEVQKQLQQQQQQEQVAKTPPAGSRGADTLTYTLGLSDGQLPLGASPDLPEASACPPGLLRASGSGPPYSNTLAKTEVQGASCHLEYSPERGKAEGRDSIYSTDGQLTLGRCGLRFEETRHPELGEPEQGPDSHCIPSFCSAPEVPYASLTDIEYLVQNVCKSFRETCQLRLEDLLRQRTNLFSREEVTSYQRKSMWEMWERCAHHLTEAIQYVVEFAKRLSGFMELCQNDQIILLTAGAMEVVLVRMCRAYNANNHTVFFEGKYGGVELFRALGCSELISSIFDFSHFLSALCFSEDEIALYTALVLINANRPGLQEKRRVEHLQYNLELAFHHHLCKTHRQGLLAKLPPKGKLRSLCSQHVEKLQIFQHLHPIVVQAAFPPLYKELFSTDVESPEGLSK
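Luciferase reporter read in Schneider cells carrying Gal4-RORγ (mouse) and UAS-Photinus luciferase; cells given compound 1 h before 700 uM copper sulfate induction, then incubated 20 h at ambient temperature.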
KB-V1 MDR tox – KB-V1 MDR subline cytotoxicity | KB-V1 MDR cells viability, CellTiter-Glo, 72 h | Potency, µM (doses to about 46.1 µM), hits mostly cytotoxic | 3.4% of 400,000 active | AID 1347076; further: on the % scale 0 is the no-effect control and ±100 the full control effect; nearly all actives have a fitted effect of over 60% in size
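Cytotoxicity toward P-gp-expressing KB-V1 cells was determined as loss of CellTiter-Glo luminescence after 72 h at 37 degrees C. Compounds were tested in quantitative HTS format across a concentration range, with curves fitted to normalized data.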
Numbers without * were called inactive; i = inactive; u = inconclusive; x = not tested or not shown; [ ] = remark or other dose. The call rests on the fitted dose curve; in most records, active means well fitted curve in the direction sought with a large enough effect; inconclusive means small, poorly fitted or top-dose-only effect, or another doubt; inactive means no such curve, though single readings can be large; an effect the other way counts as inactive or inconclusive. Potency means the concentration at half of the fitted maximal effect.

SMILES | Gal4-VP16 FLuc | KB-3-1 cytotox | MCF10A rereplic | SW480 rerep | RORgamma inh | KB-V1 MDR tox
O=C(CSC1=Nc2ccccc2C2=NC(CCC(=O)NC3CCCCC3)C(=O)N12)Nc1cccc(C(F)(F)F)c1 (stereo not given) | x | i | x | x | x | i
Cc1ccc(S(=O)(=O)N(C)CC(=O)Nc2nc3ccccc3s2)cc1 | -81% | i | u | 6% | u | i
COc1cccc(C(=O)NCCNc2nc3cc(C)cc(C)c3cc2C#N)c1 | x | i | x | x | x | u
CN(C)CCCn1cc(C2=C(c3c[nH]c4ccccc34)C(=O)NC2=O)c2ccccc21 | -30% | x | x | x | -5% | x
COc1cccc(OC)c1C(=O)NCc1ccco1 | x | i | x | x | x | i
CN(c1ccc(F)cc1)S(=O)(=O)N1CCCC(C(=O)NCc2ccccc2Cl)C1 (stereo not given) | x | 16µM* | x | x | x | i
COc1cc2c(cc1OC)C(C)N(C(=O)c1nccnc1C(=O)O)CC2 (stereo not given) | 1% | i | -1% | 1% | -15% | i
Cc1cc([N+](=O)[O-])ccc1NC(=O)Nc1ccc(F)cc1F | -17% | u | u | 10% | 0% | 15µM*
N#Cc1c(C(F)(F)F)cc(-c2cccs2)nc1SC(C(=O)O)c1ccccc1 (stereo not given) | x | i | 21µM* | -14% | x | i
CC1=C(C(=O)OC(C)C)C(c2cccc([N+](=O)[O-])c2)C(C(=O)OC2CN(C(c3ccccc3)c3ccccc3)C2)=C(N)N1 (stereo not given) | u | x | 21µM* | u | u | x
Cc1cc(/C=N/NC(=O)C(O)(c2ccccc2)c2ccccc2)c(C)n1-c1ccccc1 | u | i | -9% | -29% | 11µM* | u
Cc1cc(N/N=C/c2ccc(Cl)cc2)nc(NCc2ccccc2)n1 | u | i | u | u | u | u
C=C1CC2C3C=C(C)C4=CC(=O)CCC4(C)C3CCC2(C)[C@@]1(OC(C)=O)C(C)=O (stereo not given in full) | -9% | x | 10% | -8% | -2%[10 µM] | x
C/C(=N/NC(=O)c1ccco1)c1cccc(NC(=O)c2ccc(C)s2)c1 | 6% | i | 3% | -2% | -15% | 10µM*
CC(=O)C1=NN(c2ccccc2)C2(S1)S/C(=C\c1ccccc1)C(=O)N2c1ccccc1 (stereo not given) | 4% | i | u | 5.2µM* | 13% | i
CNC(=O)CN(C1CCCCC1)S(=O)(=O)c1ccc(F)cc1 | 5% | i | -13% | 3% | -15% | i
CCOC(=O)C(C)(C)N(Cc1ccccc1C)S(=O)(=O)c1ccc(Cl)c([N+](=O)[O-])c1 | -16% | i | 18µM* | u | 2% | i
CCCCOC(OCCCC)[C@H](O)CSc1ccc2ccccc2c1 | -12%[10 µM] | x | x | x | 1%[10 µM] | x
COc1cc2c(NC3CCN(C)CC3)nc(N3CCCN(C)CC3)nc2cc1OCCCC(C)C | x | u | x | x | x | i
Cc1ccc(-n2nc(C(=O)N3CCN(c4ccccc4F)CC3)c3c4ccccc4n(C)c3c2=O)cc1 | x | i | x | x | x | i
O=C(N/N=C/C1CCCCC1)c1cc(Cl)ccc1O | -14% | i | -2% | 0% | 13µM* | i
Cc1cccc(C)c1-n1nnnc1C1c2ccccc2C(=O)N1C1CC1 (stereo not given) | x | i | x | x | x | i
CC(=O)Nc1ccc2c(c1)Cc1cc(N3C(=O)C=CC3=O)ccc1-2 | x | u | 5.2µM* | 13µM* | x | i
Cc1ccc(C(=O)Nc2ncc(C)s2)s1 | u | i | 3% | 7% | 7.1µM* | i
CCOc1ccc(NC(=O)c2nc(S(=O)(=O)Cc3ccc(F)cc3)ncc2Cl)cc1 | x | i | x | x | x | u
SMILES | Gal4-VP16 FLuc | KB-3-1 cytotox | MCF10A rereplic | SW480 rerep | RORgamma inh | KB-V1 MDR tox
Fc1ccc(-c2ccnc3nc(N4CCOCC4)nn23)cc1 | -3% | i | -1% | 0% | 9% | i
CC(C)=CCC/C(C)=C/CNC(=O)C[C@H]1C[C@H](C(=O)N(C(C)C)C(C)C)[C@@]2(C)c3[nH]c4ccc(Cl)cc4c3CCN2C1=O | x | i | -3% | 19% | x | i
COc1ccc(C2=C/C(=C\c3ccccc3OC(C)=O)C(=O)O2)cc1 | 0% | i | 8% | -1% | 14% | i
Cc1cc(C(=O)CSc2nnc(-c3ccc(F)cc3)o2)c(C)n1CC1CCCO1 (stereo not given) | -11% | i | 2% | -7% | -22% | u
O=C(NC(=S)Nc1ncccn1)c1ccc(Cl)cc1Cl | -1% | i | 3% | -3% | 7.1µM* | i
Nc1c(-c2ccccc2)cnn1-c1cccc([N+](=O)[O-])c1 | 1% | i | 6% | -13% | u | 23µM*
COc1cc(NS(=O)(=O)c2ccc(-n3cccn3)cc2)cc(OC)c1 | x | i | x | x | x | u
COc1ccc(N2CCN(C(=O)Cc3ncc(C(F)(F)F)cc3Cl)CC2)cc1 | -1% | i | 3% | 5% | 16% | 21µM*
Cc1ccccc1-c1nc(N2CCOCC2)c2ccccc2n1 | -2% | x | x | x | -3% | x
O=[N+]([O-])c1ccccc1/C=N/Nc1nccnc1Cl | 1% | u | 1% | -9% | 18% | u
O=C(CCCN1CCN2CCCC2C1)c1ccc(F)cc1 (stereo not given) | -1% | x | 10% | 2% | -10% | x
N#CCc1ccc(NC(=O)/C=C/c2ccc([N+](=O)[O-])o2)cc1 | -15% | 5.2µM* | 16µM* | u | -15% | u
Cc1ccc([N+](=O)[O-])cc1S(=O)(=O)N1CCn2cccc2C1c1ccccc1F (stereo not given) | x | i | x | x | x | i
CC(O)c1nc2ccccc2n1C/C=C/c1ccccc1 (stereo not given) | 14% | i | -6% | 0% | 5% | 15µM*
Cc1c(O)ccc(/C=N/Nc2ncccc2[N+](=O)[O-])c1O | u | u | -7% | -1% | 10µM* | u
CC(=O)c1cccc(NS(=O)(=O)c2ccc3c(c2)oc(=O)n3C)c1 | x | u | 1% | -3% | -12%[0.365 µM] | 16µM*
COc1cccc(OC)c1C(=O)Nc1ccc2c(c1)OCCO2 | -4% | i | 2% | 1% | -6%[10 µM] | i
CC(=O)Nc1nonc1-c1nc2ccccc2n1Cc1ccccc1 | 4% | 15µM* | u | u | 13% | 16µM*
N/C(=N\c1nc2ccccc2o1)NC(=O)c1ccc(Cl)cc1 | u | u | u | -4% | 10µM* | i
CCOC(=O)C(C)Oc1cccc2c(=O)n(CC(=O)NCc3ccccc3)ccc12 (stereo not given) | -5% | 1.2µM* | 0.58µM* | 1.3µM* | 0% | 2.1µM*
COc1ccc(C(=O)Nc2sc(C(=O)N(C)C)c(C)c2C#N)cc1[N+](=O)[O-] | 16µM* | u | -62% | u | u | 18µM*
CCOC(=O)CSc1nc2c(sc3ccc([N+](=O)[O-])cc32)c(=O)n1Cc1ccco1 | 5.6µM* | i | 4% | -12% | 8.9µM* | u
COc1ccccc1C(CNC(=O)CCNS(=O)(=O)c1ccc(Br)cc1)N1CCCC1 (stereo not given) | x | i | -4% | 6.5µM* | x | i
Cc1ccc(NC(=O)Cn2c(=O)n(-c3ccc(Cl)c(Cl)c3)c(=O)c3c(C)c(C)sc32)c(C)c1 | x | i | x | x | x | i
O=C(Nc1cc(SCCO)cc([N+](=O)[O-])c1)c1ccc(Br)o1 | -8% | u | 17% | -6% | 13% | 21µM*

Screening results from PubChem BioAssay.
